Experimental data taken from PubChem BioAssay (NCI).
The panel holds about 83,000 compounds, 20% with a hit somewhere; the sample as a whole holds those more often.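 For each line, cells grew in 96-well plates with the test compound present at a single concentration for 48 hours.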 A number with no mark means an inactive call. The source made the active and inactive calls. How the source made its calls: active means growth percent below 10; inactive means the rest.

Columns and labels:
Test in all cases: NCI-60 one-dose screen, 48 h (100 = growth as untreated, 0 = no growth, -100 = all killed)
Conditions in all cases: 10 µM unless noted
HCT-15 colon = test system: HCT-15 colon
HT29 colon = test system: HT29 colon
SNB-75 CNS = test system: SNB-75 CNS
SNB-19 CNS = test system: SNB-19 CNS
U251 CNS = test system: U251 CNS
PC-3 prostate = test system: PC-3 prostate
SK-MEL-5 melanoma = test system: SK-MEL-5 melanoma
UACC-62 melanoma = test system: UACC-62 melanoma
LOX IMVI melanoma = test system: LOX IMVI melanoma
SK-MEL-28 melanoma = test system: SK-MEL-28 melanoma
SK-MEL-2 melanoma = test system: SK-MEL-2 melanoma
EKVX NSCLC = test system: EKVX NSCLC
SN12C renal = test system: SN12C renal
UO-31 renal = test system: UO-31 renal
TK-10 renal = test system: TK-10 renal
ACHN renal = test system: ACHN renal
CAKI-1 renal = test system: CAKI-1 renal
A498 renal = test system: A498 renal
CCRF-CEM leukemia = test system: CCRF-CEM leukemia
MOLT-4 leukemia = test system: MOLT-4 leukemia

Row | SMILES | growth (HCT-15 colon) | growth (HT29 colon) | growth (SNB-75 CNS) | growth (SNB-19 CNS) | growth (U251 CNS) | growth (PC-3 prostate) | growth (SK-MEL-5 melanoma) | growth (UACC-62 melanoma) | growth (LOX IMVI melanoma) | growth (SK-MEL-28 melanoma) | growth (SK-MEL-2 melanoma) | growth (EKVX NSCLC) | growth (SN12C renal) | growth (UO-31 renal) | growth (TK-10 renal) | growth (ACHN renal) | growth (CAKI-1 renal) | growth (A498 renal) | growth (CCRF-CEM leukemia) | growth (MOLT-4 leukemia)
1 | CNCCCNc1nc2ccccc2c2c(=O)c3cc(Cl)ccc3sc12 | -19.5% (active) | -92.4% (active) | 61% | 55.7% | -87.2% (active) | 32.8% | 71.4% | 10.9% | -90.3% (active) | 50.8% | 95.3% | 76.7% | 24.9% | 7.83% (active) | 68.9% | 13.3% | 43.8% | 76.2% | 12.3% | -42% (active)
2 | COc1ccc(C2[C@@H](c3ccccc3)C(=O)N2c2cc(OC)c(OC)c(OC)c2)cc1F (stereo partly drawn) | 8.76% (active) | -19.2% (active) | 66.2% | 30.6% | 7.17% (active) | 23.8% | -15.6% (active) | 15.1% | 19% | 63.6% | 2.73% (active) | 34.7% | 32.6% | 38% | 43.7% | 34.2% | 30.8% | 2.92% (active) | 6.85% (active) | 5.7% (active)
3 | Fc1ccc(/C=C/[C@@H]2C[C@@H](F)CCO2)cc1 | 93.7% | 99.9% | 99.3% | 93.8% | 111% | 43.6% | 98% | 90.9% | 96.9% | 92.9% | 110% | 97.3% | 100% | 87% | 94.2% | 101% | 86.8% | 109% | 86.8% | 70.1%
4 | COC(=O)[C@@]1(C)CC[C@]2(C)CC[C@]3(C)C4=CC=C5C(=CC(=O)C(O)=C5C)[C@]4(C)[C@@H](O)C[C@@]3(C)[C@@H]2C1 | 1.43% (active) | 31.1% | 70.5% | 22.9% | -10.1% (active) | 29.1% | 60.7% | 29.6% | -56.3% (active) | -17.8% (active) | 43.5% | 51% | 9.92% (active) | -56.6% (active) | 18.4% | -49.9% (active) | 9.58% (active) | 101% | -2.39% (active) | -20% (active)
5 | CNC(=O)Nc1ccc(-c2ccc3ncnc(Nc4cccc(Cl)c4)c3c2)cc1 | 45.9% | 29% | 54.6% | 69.6% | 54.9% | 45.1% | 56.1% | 64.7% | 60.8% | 58.9% | 65.9% | 2% (active) | 62.3% | 46.5% | -3.72% (active) | 34.2% | 32.1% | -8.06% (active) | 44.5% | 36.7%
6 | COc1cc(-c2ccc[nH]2)[nH]c1/C=C1\N=C(C)C(CC(=O)OCC(C)(C)C)=C1C | -78% (active) | -59.9% (active) | -23.8% (active) | -33.3% (active) | -95.6% (active) | -88.3% (active) | -95.7% (active) | -82.6% (active) | -88.3% (active) | -78.2% (active) | -60.4% (active) | -69.3% (active) | -75% (active) | -86.5% (active) | -89.9% (active) | -83.2% (active) | -78.8% (active) | -89.9% (active) | -16.5% (active) | -37% (active)
7 | C=C1C(=O)O[C@H]2[C@H]1CC/C(COC(=O)/C=C\C(=O)NCc1ccc(Cn3c(=O)sn(CCCCl)c3=O)cc1)=C\CC[C@@]1(C)O[C@@H]21 | 30.8% | 46.9% | 88.5% | 94.8% | 79.6% | 76.9% | 102% | 65.1% | 64.2% | 100% | 83.4% | 94.1% | 64.9% | 53.1% | 57.7% | 40.2% | 51.6% | 103% | 1.6% (active) | 60.7%
8 | O=[N+]([O-])c1c(O)c(Cl)cc(Cl)c1Cl | 99.8% | 101% | 98.8% | 101% | 97.9% | 88% | 98.3% | 100% | 94.2% | 109% | 113% | 107% | 101% | 93.6% | 96.8% | 103% | 102% | 110% | 106% | 100%
9 | c1cc(OCCN2CCCCC2)ccc1CNc1ccc2nc(CCC3CCCCC3)[nH]c2c1 | -13.9% (active) | 8.7% (active) | 68.1% | 62% | -11.8% (active) | 44.9% | -99.4% (active) | 53.5% | -82% (active) | -86.6% (active) | -11.3% (active) | 75.8% | 64.4% | -30.4% (active) | 80.1% | 45.4% | -28.5% (active) | 10.5% | 5.76% (active) | 7.66% (active)
10 | C=C(C)[C@@H]1CC[C@]2(C(=O)Nc3ccccn3)CC[C@]3(C)[C@H](CC[C@@H]4[C@@]5(C)CCCNC(C)(C)[C@@H]5CC[C@]43C)[C@@H]12 | 13.1% | 4.13% (active) | 33.4% | 25% | 10.4% | 17.3% | -96.5% (active) | 36.1% | 10.9% | 31.9% | 41.2% | 25.3% | 20.8% | 55.9% | 28.4% | 33.4% | 34.8% | 18.9% | 9.61% (active) | -0.121% (active)
11 | C=CN(C(=O)N1CCN(c2cc3c(cc2F)c(=O)c(C(=O)O)cn3C2CC2)CC1)c1nc(-c2ccccc2)cs1 | 102% | 93.1% | 109% | 96% | 101% | 91.1% | 95.7% | 86% | 77.5% | 101% | 88.3% | 109% | 92.8% | 84.7% | 105% | 91.1% | -82.3% (active) | 76% | 93.2% | 88.2%
12 | CCOC(=O)C1=C(CC(O)c2ccc(OC)cc2OC)NC(=O)NC1c1ccccc1 (stereo not drawn) | 110% | 100% | 87.3% | 99.8% | 106% | 95.3% | 95.5% | 89.8% | 94.5% | 115% | 120% | 105% | 105% | 95.8% | 120% | 109% | 92.2% | 122% | 95.3% | 17.2%
13 | CN1CC(c2ccc(Br)cc2)C(C(=O)c2ccc(Br)cc2)C12C(=O)Nc1ccccc12 (stereo not drawn) | 59.5% | 36% | 71.9% | 85.1% | 82.3% | 43.5% | 94.2% | 63.9% | 79.8% | 95.6% | 82.9% | 70.1% | 70% | 48.3% | 92.1% | 79.6% | 46.9% | 88.9% | 80.2% | 64.3%
14 | C=C(C)[C@@H]1CC[C@]2(C)[C@H](C=CC3=C4C[C@@](C)(CO)CC[C@]4(C)CC[C@]32C)[C@@]1(C)CCCN | -82% (active) | -38.7% (active) | -6.45% (active) | 34.3% | -64.5% (active) | -34% (active) | 17.5% | 77.6% | -100% (active) | -79.8% (active) | -52.5% (active) | 42.5% | -13.4% (active) | 47.2% | -68.4% (active) | -94.9% (active) | -81.6% (active) | 68.3% |  | -10.5% (active)
15 | COc1ccc2c(O)c(/C=C3\N=Nc4ncccc43)oc2c1C[C@@H]1CCNC[C@H]1F | -1.3% (active) | 5.21% (active) | -57.3% (active) | 1.93% (active) | -84.7% (active) | -29.1% (active) | 5.56% (active) | -33.2% (active) | -93% (active) | 5.44% (active) | -17.9% (active) | -5.63% (active) | -28.2% (active) | -14.5% (active) | -2.3% (active) | -52.7% (active) | 1.53% (active) | -32.1% (active) |  | -9.39% (active)
